Laboratory results reported in ChEMBL document CHEMBL3988442, “University of Dundee, Small-Polar-MMV Screening Library” (2021).
About 13,000 (27%) of roughly 48,000 compounds showed an effect of 50% or more. The list shows a part of the results.

The molecules below were run on Wolbachia pipientis (assay: Anti-Wolbachia Cell-Based Screen). Conditions: 5 µM.
Type: functional
Parameters: scale not given: in the data most compounds retested in dose-response had high values
For `Cn1ccnc1CN1CC[C@@H](NS(C)(=O)=O)[C@@H]1Cc1ccccc1.O=C(O)C(F)(F)F`, the “Percent Effect” value was 9.127%.
`CN1CCC(CN2CCC3(CCCN(Cc4ccoc4)C3)C2=O)CC1.O=C(O)C(F)(F)F.O=C(O)C(F)(F)F` (centres undefined) was tested, and the “Percent Effect” value was 107.1%.
With `COc1cc(N2CCC3(CC2)CN(CCO)c2ccccc23)ncn1` the “Percent Effect” value was 112.4%.
In the case of `Cc1[nH]nc(CCC(=O)N2CCOC(CCc3ccccc3)C2)c1C` (centres undefined), the “Percent Effect” value is reported as -1.139%.
With `COc1ccc(O[C@H]2COCCN(Cc3cccc4c3OCO4)C2)cc1` the “Percent Effect” value was -9.045%.
In the case of `Cc1ccnn1CCC(=O)N1CCCC[C@]2(C)NC(=O)CCC[C@H]12`, the “Percent Effect” value is reported as 63.73%.
For `COc1cccc2[nH]cc(CCNC(=O)N3CCC[C@H]3CO)c12`, the “Percent Effect” value was 0.855%.
With `O=C(O)C(F)(F)F.c1ccc(N2CCOC3(CCCN(c4nncs4)C3)C2)nc1` (centres undefined) the “Percent Effect” value was -13.18%.
`CCc1ccc(C(=O)Nc2cc(N3CCNC3=O)ccc2Cl)o1` was tested, and the “Percent Effect” value was 2.04%.
`CSc1ccc(C(=O)N2CC(=O)N(Cc3cccs3)CC(O)C2)cc1` (centres undefined) was tested, and the “Percent Effect” value was 110.9%.
`O=C(N[C@H]1CCCC[C@@H]1O)c1cccc(-c2nc3ccccc3[nH]2)c1` was tested, and the “Percent Effect” value was 102.7%.
`O=C(N1CCOCC1)N1CC[C@@](O)(c2ccccc2)[C@H]2CCCC[C@@H]21` was tested, and the “Percent Effect” value was 4.203%.
`CC(=O)Nc1nc(CN2CCn3c(C)nnc3C2)cs1` was tested, and the “Percent Effect” value was 106.6%.
`O=C(c1ccncc1)N1CCn2c(nnc2-c2ccccc2)C1` was tested, and the “Percent Effect” value was -8.4%.
For `Cc1ccc(F)c(S(=O)(=O)NCc2cccc(N3CCOC3=O)c2)c1`, the “Percent Effect” value was -1.653%.
In the case of `Cc1nc(CNC(=O)[C@@H]2CCCN2C(=O)OC(C)(C)C)cs1`, the “Percent Effect” value is reported as -12.19%.
In the case of `O=C(NCc1ccccc1)[C@@H]1Cc2[nH]cnc2CN1CC1CC1`, the “Percent Effect” value is reported as 2.59%.
For `CN(C(=O)c1ccncc1F)c1ccccc1S(C)(=O)=O`, the “Percent Effect” value was 0.2118%.
With `CCc1[nH]ncc1C(=O)N1CCCC(n2ccnc2C(C)C)C1` (centres undefined) the “Percent Effect” value was -14.63%.
In the case of `CN1CCN(Cc2cnn(-c3ccccc3Cl)c2)[C@H]2CS(=O)(=O)C[C@H]21`, the “Percent Effect” value is reported as 2.085%.
With `O=C(c1cnccn1)N1CCN(c2ccnc3ccsc23)CC1` the “Percent Effect” value was 3.546%.
With `COc1ccc(CN2CC[C@@H]3CN(S(C)(=O)=O)CCO[C@@H]3C2)cc1.O=C(O)C(F)(F)F` the “Percent Effect” value was 4.247%.
For `CS(=O)(=O)c1cccc(C(N)c2ccc(F)c(F)c2)c1.Cl` (centres undefined), the “Percent Effect” value was -2.394%.
In the case of `Cc1cc(C[C@@H]2COC[C@@H]2NC(=O)CN2CCCCCC2)on1`, the “Percent Effect” value is reported as 40.3%.
For `COC(=O)c1ccc(N2CCN(C(=O)c3cnn(C)c3)C(C)C2)cc1` (centres undefined), the “Percent Effect” value was 5.538%.
With `CCn1cnnc1C1CCN(C(=O)c2cc(F)ccc2OC)CC1` the “Percent Effect” value was 106.7%.
`Cn1cc(C2CCCN2c2ncnc3[nH]ccc23)cn1` (centres undefined) was tested, and the “Percent Effect” value was -13.62%.
With `Cc1noc(C)c1CNC(=O)C1(NS(C)(=O)=O)CCCCC1` the “Percent Effect” value was -47.58%.
With `CS(=O)(=O)N1CCCC12CCCN(C(=O)c1ccno1)C2` (centres undefined) the “Percent Effect” value was -3.748%.
In the case of `Cc1ccccc1C(=O)NCC(O)c1ccc(F)c(F)c1` (centres undefined), the “Percent Effect” value is reported as -57.78%.
In the case of `COCC(O)CNc1cncc(Br)c1` (centres undefined), the “Percent Effect” value is reported as -2.667%.
In the case of `C[C@@H]1CN(C(=O)C2(N3CCCCC3)Cc3ccccc3C2)C[C@H](C)O1`, the “Percent Effect” value is reported as 1.52%.
With `Cc1nnc2n1CCN(C(=O)c1cc3cc(F)ccc3[nH]1)C2` the “Percent Effect” value was 87.27%.
In the case of `COc1ccc(C(O)CNc2c(C#N)c(=O)n(C)c(=O)n2C)cc1` (centres undefined), the “Percent Effect” value is reported as -9.845%.
For `Nc1nc(CCC(=O)N2C[C@H](c3ccccc3)[C@@H](N)C2)cs1`, the “Percent Effect” value was -7.394%.
With `Cc1ccccc1CN(CCN(C)C)Cc1ccc(S(C)(=O)=O)cc1` the “Percent Effect” value was -5.606%.
In the case of `NC(=O)CC1CCN(CC(O)c2ccc(Br)cc2)CC1` (centres undefined), the “Percent Effect” value is reported as 25.42%.
In the case of `COc1ccc(CN2C[C@@H](CN(C)CCO)[C@@H](CO)C2)cc1Cl`, the “Percent Effect” value is reported as -12.8%.
`CCc1nc(CN(C)C2CCN(CCCOc3ccccc3)C2)no1` (centres undefined) was tested, and the “Percent Effect” value was 76.47%.
With `O=C(CC1CCCO1)Nc1ccn(Cc2cccc3cccnc23)n1` (centres undefined) the “Percent Effect” value was -4.253%.
In the case of `COCCn1c2c(ccc1=O)CC(NC(=O)c1cscn1)CC2` (centres undefined), the “Percent Effect” value is reported as -30.94%.
`Cn1cc(CN2CCc3c(c(COCC#N)nn3C)C2)cn1` was tested, and the “Percent Effect” value was -10.53%.
`Cc1nc(CN2CCOCC3(CCCN(c4cnccn4)C3)C2)cs1.O=C(O)C(F)(F)F` (centres undefined) was tested, and the “Percent Effect” value was -4.433%.
In the case of `Cc1ccc(CCNc2nccc(-c3cc(C(=O)O)ccn3)n2)o1`, the “Percent Effect” value is reported as -34.17%.
For `Cn1ccc(C(=O)N2CCC(Cc3cccc4ncccc34)CC2)n1`, the “Percent Effect” value was 112%.
In the case of `COC(=O)C(NC(=O)C1CC1)c1cc(F)ccc1F` (centres undefined), the “Percent Effect” value is reported as 87.91%.
`Cc1cc(N(C)C)nc(C2COCCN2Cc2nccn2C)n1` (centres undefined) was tested, and the “Percent Effect” value was 106.8%.
`O=C(NC1CC1)[C@@H]1C[C@@H]2CCN(Cc3ccccc3)C[C@H]2O1.O=C(O)C(F)(F)F` was tested, and the “Percent Effect” value was -0.327%.
For `Cc1oc(C)c(C(=O)Nc2ccccn2)c1C`, the “Percent Effect” value was 13.13%.
`CC(C)(C)C(=O)N1CCC(n2nc(-c3ccco3)ccc2=O)CC1` was tested, and the “Percent Effect” value was 101.2%.
In the case of `c1coc(-c2nnc(CN3CCCC3Cn3cncn3)o2)c1` (centres undefined), the “Percent Effect” value is reported as 82.67%.
`CC(NC(=O)CCc1nc(C(C)(C)C)no1)c1nnc2n1CCC2` (centres undefined) was tested, and the “Percent Effect” value was 1.388%.
With `O=C(C1CC(=O)N(C2CCCC2)C1)N1CCN(CCn2cccc2)CC1` (centres undefined) the “Percent Effect” value was -10.58%.
With `c1ccc2c3c([nH]c2c1)CN(Cc1cc2n(n1)CCNC2)CC3` the “Percent Effect” value was -25.6%.
`Cc1ccsc1CN1CCC2(CC1)CC(OCc1cccnc1)CO2.O=C(O)C(F)(F)F.O=C(O)C(F)(F)F` (centres undefined) was tested, and the “Percent Effect” value was 12.52%.
With `O=C(CO)N1CCC(F)(F)C2(CCN(c3ccccc3)C2)C1.O=C(O)C(F)(F)F` (centres undefined) the “Percent Effect” value was 5.936%.
For `COc1cccc(COCC(=O)N2CCCC(n3ccnc3)C2)c1` (centres undefined), the “Percent Effect” value was -0.4033%.
For `CN(Cc1ccncc1)C(=O)Nc1cnn(CC2CCCO2)c1` (centres undefined), the “Percent Effect” value was -18.51%.
`CCOCCN1CCN(CC(=O)NC2(C#N)CCCC2)CC1CC` (centres undefined) was tested, and the “Percent Effect” value was -13.43%.
In the case of `O=C(c1c2c(NCC3CC3)ncnc2n2ccccc12)N1CCOCC1`, the “Percent Effect” value is reported as 2.912%.
With `CSCCc1c(-c2ccccc2)ncn1CC(C)(C)N1CCCC1` the “Percent Effect” value was -6.465%.
`CC(C)c1noc(C(C)N2CCN(Cc3ccco3)CC2)n1` (centres undefined) was tested, and the “Percent Effect” value was -4.875%.
With `COc1ccc2cc(C3CN(C(=O)COC(C)C)CCO3)ccc2c1` (centres undefined) the “Percent Effect” value was -0.3239%.
`COCCNc1nnc(-c2ccc(C)nc2)s1` was tested, and the “Percent Effect” value was 135.2%.
In the case of `CN1CCN(c2ncccc2CNc2ncccc2C#N)CC1`, the “Percent Effect” value is reported as 1.331%.
For `COc1cc(C(=O)N2CCCC2CC(=O)c2cnn(C)c2)ccc1F` (centres undefined), the “Percent Effect” value was -15.51%.
In the case of `COCc1nc2ncc3c(=O)n(-c4ccc(C(C)=O)cc4)ccc3n2n1`, the “Percent Effect” value is reported as 38.7%.
For `COc1ccc2c(c1)OCC(Cc1cc(C(=O)N3CCCC3)ccn1)C2` (centres undefined), the “Percent Effect” value was 87.9%.
For `O=C(NC1CCC1)[C@@H]1CC[C@@H]2[C@@H](CCN2CCc2ccccc2)O1.O=C(O)C(F)(F)F`, the “Percent Effect” value was -17.29%.
For `CC(C)c1nc(COc2cccc3c2NC(=O)CO3)cs1`, the “Percent Effect” value was -10.7%.
With `Cn1cccc1-c1cc(C(=O)N2CC(c3cccnc3)C2)[nH]n1` the “Percent Effect” value was -4.055%.
For `Cn1ccnc1CN1CCCN(C(=O)c2ccc3[nH]nnc3c2)CC1`, the “Percent Effect” value was 102.4%.
For `CCc1nnc(C(C)N2CCN(CCC(=O)NC3CC3)CC2)o1` (centres undefined), the “Percent Effect” value was 108.9%.
For `COc1cc2ncn(Cc3ncc[nH]3)c(=O)c2cc1OC`, the “Percent Effect” value was 88.22%.
With `CCN(CC(=O)Nc1cc(C(C)(C)C)no1)Cc1ccc(Cl)s1` the “Percent Effect” value was 1.082%.
For `Cc1ccccc1-c1cncc(C2CCN(Cc3cnn(C)c3)CC2)n1`, the “Percent Effect” value was 99.14%.
`CNc1cccc(C2CCCN(C(=O)c3cscn3)C2)n1` (centres undefined) was tested, and the “Percent Effect” value was 98.56%.
For `CCc1ccc(C2COCCN2C(=O)Nc2ccc(C#N)cc2)o1` (centres undefined), the “Percent Effect” value was -6.805%.
In the case of `O=C(O)C(F)(F)F.OCCOCc1n[nH]c2c1CN(Cc1ccccn1)C2`, the “Percent Effect” value is reported as -2.311%.
`CCOc1ccccc1NC(=O)NCc1ccoc1` was tested, and the “Percent Effect” value was 6.288%.
In the case of `O=C(O)C(F)(F)F.O=C(O)C(F)(F)F.O=C1COC2(CCN(Cc3cccnc3)CC2)CN1c1ccccc1`, the “Percent Effect” value is reported as 95.43%.
With `CCN(CCC(=O)OC)S(=O)(=O)c1cnc2c(c1)c(C)nn2C` the “Percent Effect” value was 10.85%.
For `Cl.NC(=O)CCc1cccc(C2CCNCC2)n1`, the “Percent Effect” value was 115.3%.
In the case of `O=C(Cc1ccc2c(c1)OCCO2)N1CCCC(n2ccnc2)C1` (centres undefined), the “Percent Effect” value is reported as 5.657%.
With `Cc1noc(C2CCN(Cc3cc(=O)n(C)c(=O)n3C)CC2)n1` the “Percent Effect” value was 2.603%.
`COCC(=O)N1CCN(Cn2nc(C)c(Br)c2C)CC1` was tested, and the “Percent Effect” value was 100.8%.
For `CCCN(CCC)C(=O)c1cc(CN2CCC(O)CC2)on1`, the “Percent Effect” value was -23.18%.
In the case of `COCc1cc(N2CCOCC2)n2nccc2n1`, the “Percent Effect” value is reported as 9.055%.
For `O=C(OCCNc1ncccn1)c1ccc(Br)s1`, the “Percent Effect” value was -22.12%.
In the case of `COc1ccc(CNC2CCN(c3ccccc3)C2)cc1O` (centres undefined), the “Percent Effect” value is reported as 14.8%.
`CCn1ncc2c1CCCC2NCc1ccc(C)s1` (centres undefined) was tested, and the “Percent Effect” value was -6.275%.
In the case of `COc1cccc(COC(C)C(=O)NC2CCN(CC(N)=O)CC2)c1` (centres undefined), the “Percent Effect” value is reported as -5.378%.
In the case of `COc1cccc(CN2CCN(c3cccc(C(C)C)n3)CC2)c1F`, the “Percent Effect” value is reported as 77.06%.
In the case of `COCCOc1ncccc1C(=O)Nc1ccc(-n2cncn2)c(F)c1`, the “Percent Effect” value is reported as -9.189%.
With `Cn1ccnc1C(=O)N[C@@H]1CN(Cc2ccoc2)[C@@H]2CCCO[C@@H]21.O=C(O)C(F)(F)F` the “Percent Effect” value was 105.8%.
For `CCC(C)N(Cc1cccnc1)Cc1ccc2c(c1)OCCO2` (centres undefined), the “Percent Effect” value was 9.848%.
For `CN1C(=O)CC(c2ccccc2)C12CCN(c1ncc(F)cn1)CC2` (centres undefined), the “Percent Effect” value was 11.07%.
`CC(C)c1nccn1-c1cncc(C2CCCN2Cc2cccnc2)n1` (centres undefined) was tested, and the “Percent Effect” value was 151.3%.
With `CCC(CNC(=O)c1ccccc1Br)N1CCc2ccccc2C1` (centres undefined) the “Percent Effect” value was -9.585%.
With `COCCC(=O)NCCn1nc(C2CCNC2)c2cccnc21.Cl` (centres undefined) the “Percent Effect” value was 104.9%.
For `COc1ccc(N2CCN(C[C@@H](C)CO)CC2=O)cc1`, the “Percent Effect” value was -31.81%.
With `O=C(c1ccc(-n2ccnc2)nn1)N1CCCCC1Cn1cccn1` (centres undefined) the “Percent Effect” value was -18.3%.
In the case of `CC(=O)c1cccc(NC(=O)N(CCO)C2CCc3ccccc32)c1` (centres undefined), the “Percent Effect” value is reported as 6.805%.
In the case of `Cc1cc(C)n2c(CCCNS(=O)(=O)c3ccc(F)cc3)nnc2n1`, the “Percent Effect” value is reported as 115.4%.
